# PubChem BioAssay (NCI)
# This is part of a sample that, as a whole, favours compounds with a hit. Of some 83,000 tested, about 20% had one in any assay.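 Percent growth is the endpoint: 0 to 100 indicates growth inhibition (40 means 60% inhibition), 0 means no net growth, and negative values indicate cell death.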 A number with no mark means an inactive call. The source made the active and inactive calls. The calls were made as follows: active = growth percent below 10; inactive = the rest.
# Tests used:
# Test in all cases: NCI-60 one-dose screen, 48 h (100 = growth as untreated, 0 = no growth, -100 = all killed)
# Details in all cases: 10 µM unless noted
# NCI-H23 lung = tested on: NCI-H23 lung
# NCI-H226 lung = tested on: NCI-H226 lung
# NCI-H322M lung = tested on: NCI-H322M lung
# HOP-62 NSCLC = tested on: HOP-62 NSCLC
# NCI-H460 lung = tested on: NCI-H460 lung
# HOP-92 NSCLC = tested on: HOP-92 NSCLC
# A549/ATCC NSCLC = tested on: A549/ATCC NSCLC
# 786-0 renal = tested on: 786-0 renal
# COLO 205 colon = tested on: COLO 205 colon
SMILES,growth (NCI-H23 lung),growth (NCI-H226 lung),growth (NCI-H322M lung),growth (HOP-62 NSCLC),growth (NCI-H460 lung),growth (HOP-92 NSCLC),growth (A549/ATCC NSCLC),growth (786-0 renal),growth (COLO 205 colon)
CC(C)CNc1nc(N=[N+]=[N-])nc(NCC(C)C)n1,59.9% [100 µM],75.8% [100 µM],92.5% [100 µM],84.1% [100 µM],68.8% [100 µM],-6.14% [100 µM] (active),56.3% [100 µM],55.5% [100 µM],99.2% [100 µM]
CC(=O)Nc1cc2c3c(cccc3c1)-c1ccccc1-2,89.1%,37.4%,79.9%,103%,64.4%,78.9%,34%,50.4%,107%
O=C(NN1C(=O)c2cc(C(=O)O)c(C(=O)O)cc2C1=O)c1ccncc1,108%,95%,102%,99.3%,111%,4.14% (active),119%,107%,105%
Cn1c(=O)c2[nH]c(=S)n(Cc3ccccc3)c2n(C)c1=O,93.1%,104%,118%,70%,110%,91.8%,95.2%,102%,109%
NC(=O)NC1(C(=O)O)CCCC1,105%,111%,115%,110%,112%,121%,101%,107%,107%
Clc1ccc2nc(CI)c(CI)nc2c1,85.8%,56.4%,83.7%,94.3%,118%,19.3%,96.1%,0.747% (active),0% (active)
CCOc1cc(/C=C/C(=O)C(C(=O)/C=C/c2ccc(OC(=O)CNc3nc4ccccc4[nH]3)c(OCC)c2)C(=O)CNc2nc3ccccc3[nH]2)ccc1OC(=O)CNc1nc2ccccc2[nH]1,6.88% (active),-10.9% (active),23.2%,10.1%,-27.3% (active),-13% (active),7.62% (active),-47.7% (active),-41.8% (active)
Cc1cc2c(cc1C)[n+](Cc1ccc3ccccc3c1)cn2Cc1ccc2ccccc2c1,-71.8% (active),-25.5% (active),-8.28% (active),-73% (active),-76.8% (active),-80.8% (active),-71.3% (active),-88.9% (active),-67.8% (active)
O=C1c2cccc(NCCN=Cc3ccccc3O)c2C(=O)c2c(NCCN=Cc3ccccc3O)cccc21,27.8%,73.1%,-19.2% (active),17.6%,4.28% (active),-38.3% (active),25.7%,36.7%,8.33% (active)
COc1cc(C(=O)c2cc3c(cc2C)OCO3)cc(OC)c1OC,28%,45.4%,36%,40.8%,8.71% (active),37.4%,17.8%,51.3%,-49.9% (active)
CCCc1n(Cc2ccc3ccccc3c2)cc[n+]1Cc1ccc2ccccc2c1,-28.2% (active),0.228% (active),23.2%,5.82% (active),3.26% (active),-38.3% (active),31.6%,9.55% (active),-66.9% (active)
Cc1ccc2nc(-c3ccc(N(C)C)c(Br)c3)cn2c1,92%,98.4%,120%,93.4%,40.3%,126%,98.9%,87.8%,89.3%
CCCCNCCCN(CCCC)CCCNCCCC,104%,97.3%,99.5%,94.9%,101%,41.5%,95.4%,103%,100%
COc1ccc(CCN2C(=O)CCC3=C2CCCC3=O)cc1OC,98.2%,105%,98%,95.3%,106%,78.2%,106%,108%,88.6%
Cc1[nH]ccc2cc3nc4ccccc4c3cc12,39.4%,27.2%,19.2%,34.4%,8.56% (active),31.9%,14.6%,44.7%,-5.37% (active)
COc1cnc2c(c1)C(=O)c1c-2n(CCCN2CCC(O)CC2)c(=O)c2cc(F)ccc12,-19.9% (active),-83.7% (active),-3.95% (active),-20.8% (active),-44.5% (active),-7.92% (active),-77.5% (active),-45.9% (active),-10.9% (active)
O=C(C(=O)N1CCOCC1)c1cn(CCCn2cc(C(=O)C(=O)N3CCOCC3)c3ccccc32)c2ccccc12,113%,102%,103%,103%,129%,78.8%,104%,104%,105%
COc1ccc(-c2nnc3c4[nH]cnc4ncn23)c(OC)c1,22.3%,43.5%,32.9%,25.8%,39.4%,52.9%,71.6%,21.3%,32.5%
CCOC(=O)/C=C1/SC(=Nc2ccc(C#N)cc2)N(Cc2ccco2)C1=O,70.6%,70.3%,95.5%,60.3%,38.9%,37.2%,67.2%,34.6%,50.2%
CCCCCCC(CC#N)(CCC)CCCC (stereo unspecified),110%,96.7%,113%,111%,98.9%,73.9%,103%,108%,129%
O=C(CC1Sc2ccccc2NC1=O)NNc1cccc(Cl)c1Cl (stereo unspecified),77%,73.9%,73.5%,84.6%,66.2%,24.4%,92.3%,95.3%,82.2%
FCc1ncc(-c2ccc(C(F)(F)F)cc2)c(NC2CCCCCC2)n1,10.9% [100 µM],34.4% [100 µM],36.3% [100 µM],31.2% [100 µM],-28.9% [100 µM] (active),-31.7% [100 µM] (active),7.62% [100 µM] (active),-13.7% [100 µM] (active),-21% [100 µM] (active)
O=C(Nc1cccc(Cl)c1)Nc1cccc(Cl)c1,35.8%,81.1%,79.1%,88.2%,52%,87.6%,52.4%,77.1%,89.2%
CC(=O)Nc1c(Cl)cc2c(c1Cl)Cc1ccccc1-2,91.5%,90.7%,106%,107%,104%,87.7%,92.1%,108%,112%
COc1cc(-c2n[nH]nc2-c2ccccn2)cc(OC)c1OC,98.2%,90.3%,95.8%,97.5%,104%,86.3%,65.6%,96.4%,119%
COc1cc(NC(C)CCCN)c2nc(C)ccc2c1Oc1ccc(F)cc1 (stereo unspecified),84.8%,84.9%,37.4%,85.8%,73.8%,50.3%,90%,65.9%,-45.1% (active)
COc1ccc(-c2c3c(N)nc(-c4ccncc4)nc3nc3c2c(C)nn3-c2ccccc2)cc1,59.9%,74%,74.3%,62.6%,23.4%,51.4%,30.8%,72.6%,38.6%
COc1ccc(Oc2ccccc2NC(=O)CNC(=O)c2cccc3ccccc23)cc1,36.7% [5 µM],61.4% [5 µM],45.5% [5 µM],31.5% [5 µM],11.9% [5 µM],52.1% [5 µM],20.8% [5 µM],30.1% [5 µM],-20% [5 µM] (active)
COC(=O)[C@H](Cc1cn(C)cn1)NC(=O)[C@@H](NC(=O)Nc1cc(C(F)(F)F)cc(C(F)(F)F)c1)C(C)C,-77.2% [100 µM] (active),-52.3% [100 µM] (active),-90.4% [100 µM] (active),-98.6% [100 µM] (active),-45.9% [100 µM] (active),-96.6% [100 µM] (active),-73% [100 µM] (active),-90.6% [100 µM] (active),-94.4% [100 µM] (active)
